TbPYK inhibitor – inhibitors of Trypanosoma brucei pyruvate kinase; Q57TT1; TbPYK enzyme, Kinase-Glo Plus ATP luminescence, 45 min; Potency, µM (titrated, usually from 76.8 µM), for the others: at the top dose activity, negative = inhibition, most hits filed as inhibitors; 410,000 tested, 0.12% active; AID 624173; note: potency is the fitted concentration of half-maximal effect; % is set by controls: 0 for no effect and ±100 for the full control effect; nearly all actives have a fitted effect of over 50% in size
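Enzyme and substrate buffer are dispensed first and compound is pin-transferred. ADP at 130 uM final then starts the reaction, which runs 45 min at room temperature. Detection reagent is added for 10 min before luminescence is imaged.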
Giardia FBPA inh – inhibitors of Giardia lamblia fructose-1,6-bisphosphate aldolase | AID 2451 | 290,000 tested, 0.71% active | Potency, µM (doses to about 59.6 µM), for the others: top-dose activity, negative = inhibition, most hits filed as inhibitors | A8B2U2 | purified Giardia FBPA; note: potency is the fitted concentration of half-maximal effect; % is set by controls: 0 for no effect and ±100 for the full control effect; nearly all actives have a fitted effect of over 55% in size
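40 nM FBPA preincubated 10 min at RT with compound (up to 57.5 uM final), then substrate plus GAPDH/TPI/NAD/arsenate coupling and diaphorase/resazurin added. Fluorescence read after 20 min at RT, 525/598 nm.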
RE007 growth inh – less growth of the S. pombe RE007 Vpr strain; AID 651644; S. pombe RE007 Vpr strain, BacTiter-Glo ATP luminescence, 24 h; 360,000 tested, 0.21% active; Potency, µM (titrated, usually from 92.2 µM), for inactives: at the top dose activity change, negative = less growth, hits mostly inhibitors; active = well fitted falling curve with a large enough effect; note: potency is the fitted concentration of half-maximal effect; % is set by controls: 0 for no effect and ±100 for the full control effect; nearly all actives have a fitted effect of over 50% in size
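Fission yeast RE007 carrying one integrated HIV-1 vpr copy, seeded at OD 0.01 in PMG+AL medium with 23 nL pinned compound. Grown 24 h at 30 degrees; viability read by BacTiter-Glo luminescence after 5 min.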
CHX counter – affects cycloheximide protein synthesis inhibition readout, counter-screen. cell reporter, cycloheximide protein synthesis inhibition counterscreen. max response, %. 300,000 tested, 12% active. AID 2314; in the data active = max response mostly above about 13%, no sharp cut-off; inactive = mostly below about 14%; note: read at 38.3 µM for the half of the compounds with a filed dose; 0% is about no effect
Shiga inhibitor – inhibitors of Shiga toxin in Vero cells. inhibition, % at 38.7 µM. Vero cells, Shiga toxin protein synthesis inhibition reporter. 290,000 tested, 9.2% active; in the data active = inhibition mostly above about 28%, no sharp cut-off; inactive = mostly below about 43%; note: 0% is about no effect
LmPK inhibitor – LmPK (Leishmania mexicana) enzyme inhibition; Q27686; purified LmPK, Kinase-Glo ATP luminescence, 1 h; Potency, µM (series often up to 57.5 µM), inactives show at the top dose activity change, negative = inhibition, hits mostly inhibitors; 290,000 tested, 0.37% active; AID 1721; note: potency is the fitted concentration of half-maximal effect; % is set by controls: 0 for no effect and ±100 for the full control effect
Target sequence (Q27686 whole entry, looked up): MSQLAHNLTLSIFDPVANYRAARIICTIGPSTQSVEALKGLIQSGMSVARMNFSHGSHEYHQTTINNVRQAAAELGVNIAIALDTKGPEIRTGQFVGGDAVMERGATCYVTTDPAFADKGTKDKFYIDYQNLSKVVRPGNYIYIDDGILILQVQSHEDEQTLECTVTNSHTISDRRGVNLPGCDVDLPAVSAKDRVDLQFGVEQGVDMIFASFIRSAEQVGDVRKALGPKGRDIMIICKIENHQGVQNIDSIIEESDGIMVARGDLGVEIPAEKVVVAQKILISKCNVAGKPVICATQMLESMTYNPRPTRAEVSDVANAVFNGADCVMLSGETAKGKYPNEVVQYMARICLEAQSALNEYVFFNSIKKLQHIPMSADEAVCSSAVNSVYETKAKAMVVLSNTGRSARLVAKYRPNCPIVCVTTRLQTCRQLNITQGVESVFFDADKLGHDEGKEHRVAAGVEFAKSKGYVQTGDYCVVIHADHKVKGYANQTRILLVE
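Kinase-Glo luminescence read after 1 h RT reaction of 0.1 nM LmPK with 0.5 mM PEP and 0.1 mM ADP. Activity scaled between uninhibited and enzyme-free controls.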
Starred values were filed as active, the others as inactive; [ ] = another dose, or the depositor's remark. The sample as a whole holds a higher share of hits than the screen did. Unless noted, calls come from the whole dose curve; as a rule, active = well fitted curve in the direction sought with a large enough effect; inconclusive = small, poorly fitted or top-dose-only effect, or another doubt; inactive = no such curve, though single readings can be large; an effect the other way counts as inactive or inconclusive.

Cc1nc(-c2ccc(S(=O)(=O)NCc3cccnc3)s2)cs1 was read as TbPYK inhibitor -13%, Giardia FBPA inh 5%, RE007 growth inh -10%, CHX counter 5, Shiga inhibitor 3 and LmPK inhibitor 4%.
Screening c1ccc(CCc2nn3c(C4COc5ccccc5O4)nnc3s2)cc1 (stereo unspecified) returned TbPYK inhibitor inconclusive, Giardia FBPA inh 10%, RE007 growth inh 5%, CHX counter 24*, Shiga inhibitor 35* and LmPK inhibitor 4%.
Cc1cc(C)n(C(C)CC(=O)Nc2ccc3c(c2)OCO3)n1 (stereo unspecified) was read as TbPYK inhibitor -9%, Giardia FBPA inh -3%, RE007 growth inh -11%, CHX counter 24*, Shiga inhibitor 10 and LmPK inhibitor 0%.
Screening COc1cc(CNCc2ccccn2)ccc1OCc1ccc(Cl)cc1 returned TbPYK inhibitor -6%, Giardia FBPA inh 19%, RE007 growth inh 7%, CHX counter 16, Shiga inhibitor 36 and LmPK inhibitor 0%.
Screening COc1ccc(-c2ccc(-c3nnn(CC(C)=O)n3)cc2)cc1 returned TbPYK inhibitor -5%, Giardia FBPA inh 0%, RE007 growth inh 1%, CHX counter 35*, Shiga inhibitor 93* and LmPK inhibitor -2%.
COc1cccc(C(=O)Nc2nc3c(s2)CN(C)CC3)c1 was read as TbPYK inhibitor 0%, RE007 growth inh -10%, CHX counter 21, Shiga inhibitor 176* and LmPK inhibitor 1%.
Screening O=C(CCOc1ccccc1)Nc1cccc([N+](=O)[O-])c1 returned TbPYK inhibitor 0%, Giardia FBPA inh -3%, RE007 growth inh 17%, CHX counter 20*, Shiga inhibitor 50* and LmPK inhibitor 2%.
Screening CNS(=O)(=O)c1cc(-c2nnc(N3CCOCC3)c3ccccc23)ccc1C returned TbPYK inhibitor 10% and RE007 growth inh 2%.
Screening COc1ccc(CNc2nc3ccccc3n2C)c(O)c1 returned TbPYK inhibitor -12%, Giardia FBPA inh 0%, RE007 growth inh -24%, CHX counter 39*, Shiga inhibitor 69* and LmPK inhibitor -13%.
For Cc1c(NC(=O)CN2C(=O)NC(C)(c3ccccc3)C2=O)c(=O)n(-c2ccccc2)n1C (stereo unspecified) the results were TbPYK inhibitor -6%, Giardia FBPA inh -3%, CHX counter -1, Shiga inhibitor -9 and LmPK inhibitor 1%.
`COC(=O)c1ccc(NC(=O)c2cccc(C)c2)cc1` gave TbPYK inhibitor -5%, Giardia FBPA inh -1%, RE007 growth inh -19%, CHX counter 19*, Shiga inhibitor 37 and LmPK inhibitor -5%.
For CCCCCCCC/C=C\CCCCCCCC(=O)OC[C@@H](O)[C@H]1OC[C@H](O)[C@H]1O the results were TbPYK inhibitor -8%.
Screening O=[N+]([O-])c1ccc(-c2nc3ccc([N+](=O)[O-])cc3[nH]2)cc1 returned TbPYK inhibitor -1%, Giardia FBPA inh -19%, RE007 growth inh -16%, CHX counter 40*, Shiga inhibitor 96 and LmPK inhibitor 3%.
Screening Cc1cc(C(=O)Nc2nc3c(C)cccc3s2)c(C)o1 returned TbPYK inhibitor 0%, Giardia FBPA inh 14%, RE007 growth inh -4%, CHX counter 19*, Shiga inhibitor 11 and LmPK inhibitor 0%.
C=CCOc1ccc(C(=O)c2ccccc2)c(OCC(=O)NC2(C#N)CCCC2)c1 was read as TbPYK inhibitor 0%, Giardia FBPA inh -2%, RE007 growth inh -22%, CHX counter -2, Shiga inhibitor -3 and LmPK inhibitor 13%.
`Cc1cc(C)nc(Nc2ccc(C(=O)O)cc2)n1` gave TbPYK inhibitor 3%, Giardia FBPA inh -1%, RE007 growth inh 3%, CHX counter 13, Shiga inhibitor 3 and LmPK inhibitor 2%.
For O=C(NCc1ccccc1)C(C1CC1)n1c(-c2cccs2)nc2ccccc21 (stereo unspecified) the results were RE007 growth inh -10%.
Screening CCOC(=O)C1(Cc2cccc(OC)c2)CCCN(C(=O)CSC)C1 (stereo unspecified) returned TbPYK inhibitor 3% and RE007 growth inh 2%.

From PubChem
